# Compound activity deposited in PubChem by National Center for Advancing Translational Sciences (NCATS).
# LASV entry inh = blocks Lassa virus binding to or entry into cells; Lassa virus pseudotype entry inhibition, cell reporter; Potency, µM (top dose mostly 37.9 µM), for the others: top-dose activity change, negative = inhibition, usual class: inhibitors; 1.2% of 300,000 active; AID 540256; calls by dose curve; tested in HEK293 cells; also: potency is read from the fitted curve at half-maximal effect; nearly all actives have a fitted effect of over 50% in size
# HCV inh = HCV inhibition | Huh7.5.1 HCVcc-Cre infection, luciferase reporter, 44 h | Potency, µM (highest dose often 41.8 µM), for the others: at the top dose activity change, negative = inhibition, actives largely listed as inhibitors | 3.4% of 340,000 active; active = well fitted inhibition curve with a large enough effect; inconclusive = small, poorly fitted or top-dose-only effect, or another doubt; inactive = no such curve, though single readings can be large or run the other way; also: potency is read from the fitted curve at half-maximal effect
#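 Infectious HCVcc-Cre (~0.5 moi) was added to cells just after compound, with cells seeded 4 h earlier at 1,000 per well. Luciferase activity after 44 h culture reported infection; substrate was incubated 15 min at room temperature before reading.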
# FMDV antiviral = foot and mouth disease virus antiviral activity | FMDV antiviral cell-based qHTS | Potency, µM (highest dose often 57.9 µM), for the others: at the highest dose activity change, negative = inhibition, usual class: inhibitors | 1.2% of 410,000 active; calls by dose curve; tested in HEK293T cells; also: read-out not given here; potency is read from the fitted curve at half-maximal effect; nearly all actives have a fitted effect of over 45% in size
# Marburg entry inh = Marburg virus entry inhibition | Marburg virus pseudotyped entry inhibition, cell reporter | Potency, µM (doses to about 37.8 µM), for inactives: at the top dose activity change, negative = inhibition, actives largely listed as inhibitors | 1.8% of 300,000 active | AID 540276; calls by dose curve; tested in HEK293 cells; also: potency is read from the fitted curve at half-maximal effect
# HCMV inh = inhibitors of human cytomegalovirus; AID 1259415; activity change, negative = inhibition, % at 57.5 µM; HFF cells, HCMV-luciferase reporter, 72 h; stronger effect = lower value; 4.5% of 410,000 active; in the data active = activity change below about -60%; inconclusive = no clear call, values can overlap the other calls; inactive = above about -39%
#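 HFF cells seeded 16 h at 37C, treated with compounds, infected with luciferase-reporter HCMV at MOI 1 PFU/cell; luciferase read at 72 h post infection, normalized to buffer-only and Salinomycin controls.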
# * hit, by the source's call; ? = inconclusive; / = no result given; [ ] = remark or other dose. Shown are actives, neighbours in structure and some others; about 7.9% of the full set was active somewhere. % is scaled to controls: 0 for no effect and ±100 for the full control effect.
SMILES,LASV entry inh,HCV inh,FMDV antiviral,Marburg entry inh,HCMV inh
CNCC[C@H](Oc1ccccc1OC)c1ccccc1,/,/,-20%,18µM*,/
CN(C)C(CNC(=O)c1cc(S(=O)(=O)N(C)c2ccccc2)ccc1Cl)c1ccccc1 (stereo not given),?,7.1µM*,-28%,?,?
Cc1nc2ccc3nc(NC(=O)C4COc5ccccc5O4)sc3c2s1 (stereo not given),/,-6%,0%,/,18
COc1cc(Cn2c(=O)sc3ccccc32)ccc1OCCC(C)C,0%[46.1 µM],/,-8%,1%[46.1 µM],16
CCC(C)NC(=O)c1ccc2c(c1)nc1n2CCCCC1 (stereo not given),-4%[46.1 µM],/,30%,/,27
CCOC(=O)C1=C(C)N=c2sc(=Cc3ccc(OCC(=O)O)cc3)c(=O)n2C1c1ccc(Cl)cc1 (stereo not given),/,/,?,/,0
COC(=O)c1cc(COC(=O)c2ccc(OC)c(S(=O)(=O)N3CCCC3)c2)oc1C,3%,16µM*,-7%,?,-20
CC1CCN(C(=O)COC(=O)Cn2cnc3ccccc32)CC1,-13%,13%,-6%,?,-67*
O=C(Cc1ccccc1)NNC(=O)Nc1cccc(Cl)c1,-18%,17%,39%,-10%,-39
O=C(N/N=C/c1c[nH]c2ccccc12)c1cc(-c2ccc(-c3ccccc3)cc2)n[nH]1,-16%,-26%,?,?,-74*
CC(=O)NS(=O)(=O)c1ccc(NC(=O)c2cccc(S(=O)(=O)N3CCc4ccccc43)c2)cc1,-5%,-7%,-3%,-1%,-23
CCS(=O)(=O)NCc1c(C)ncc2c1CCN(C(=O)c1csc(-c3cccs3)n1)C2,/,/,-7%,/,/
COc1ccccc1-c1nc(SCC(=O)NCc2ccccc2)c2c(=O)n(C)c(=O)n(C)c2n1,-3%[46.1 µM],/,-16%,/,0
COc1ccc(S(=O)(=O)N2CCN(C(c3ccccc3)c3ccccc3)CC2)cc1NC(C)=O,/,3.2µM*,-5%,/,26
COc1ccc(/C=C/C(=O)c2ccc3c(c2)OCCO3)cc1[N+](=O)[O-],-6%,32µM*,?,?,178
COc1ccc(CN2C(=O)C(NC(=O)c3ccccc3C)(C(F)(F)F)N=C2c2ccccc2)cc1 (stereo not given),?,/,-23%,?,-103*
CCCCn1c2nc3ccccc3nc2c2c(=O)n(C(C)CC)cnc21 (stereo not given),11%,13%,-16%,?,-32
O=C(Nc1ccccn1)c1ccc(Br)c(S(=O)(=O)N2CCCCC2)c1,4%,19%,?,8%,3
COc1cccc2c1[C@H](C=Cc1ccccc1)[C@@H]([C@H](O)CN=[N+]=[N-])OC2,/,/,/,-5%[14.2 µM],/
COc1cc(CNC2CCCC2)cc(Cl)c1OCc1ccc(F)cc1,?,1.3µM*,-27%,?,34
Cc1ccccc1OCCNc1cc(N2CCCCC2)ccc1[N+](=O)[O-],-17%,14µM*,-8%,-2%[46.1 µM],-28
COc1ccccc1-c1nc(C(=O)NCC2CCCO2)cc2c1[nH]c1ccccc12 (stereo not given),/,?,-24%,/,/
O=C(Nc1ccc(N2CCN(C(=O)c3ccco3)CC2)c(Cl)c1)c1cccnc1,-1%[46.1 µM],?,-23%,9%[46.1 µM],-31
Cn1c(CN2CCCC2)nc2cc(NC(=O)c3ccc(Cl)cc3)ccc21,20%,?,0%,-28%,-73*
C[C@]12CCC(=O)C=C1CCC1C2C(O)C[C@]2(C)C1CC[C@]2(O)C(=O)CO (stereo not given in full),/,/,1%,/,/
SMILES,LASV entry inh,HCV inh,FMDV antiviral,Marburg entry inh,HCMV inh
CCN(c1ccc(OC)cc1)S(=O)(=O)c1cc(-c2cc(C)no2)ccc1C(C)C,/,13µM*,-13%,/,0
COc1ccc(N(C)S(=O)(=O)c2cccc(C(=O)Nc3nc(C)cs3)c2)cc1,/,?,-10%,/,-20
Nc1cc(=O)[nH]c(SCC(=O)Nc2ccccc2Sc2ccc(Cl)cc2)n1,?,?,?,1%[46.1 µM],-34
Cc1cccc2sc(NC(=O)C3CCN(S(=O)(=O)c4cc([N+](=O)[O-])ccc4Cl)CC3)nc12,?,?,?,6.3µM*,-17
Cc1ccc2[nH]c(=O)c(C3C(C#N)=C(N)Oc4c3ccc3cccnc43)cc2c1 (stereo not given),?,10µM*,?,?,-92*
O=C(Nc1ccc(N2CCN(C(=O)c3ccccc3)CC2)cc1)c1ccc([N+](=O)[O-])o1,/,?,?,/,-101*
O=C1/C(=C/c2ccncc2)CCC/C1=C\c1ccncc1,/,6.3µM*,14µM*,/,-100*
C=C1CCC[C@]2(C)C[C@H]3OC(=O)C(CNCC(OC)OC)[C@H]3CC12 (stereo not given in full),20%[46.1 µM],4%,-12%,4%[46.1 µM],-30
CCOc1ccc(-n2cc(-c3ccccc3)c3c(N4CCC(C)CC4)ncnc32)cc1,-22%[46.1 µM],/,-19%,/,-63*
COc1ccc(N(C)S(=O)(=O)c2cccc(C(=O)Nc3cc(OC)ccc3OC)c2)cc1,?,10µM*,?,?,-23
COC(=O)c1ccc(NC(=O)CSc2cn(CC(=O)N3CCCCCC3)c3ccccc23)cc1,-18%[46.1 µM],/,-24%,/,29
COc1ccc(-c2cc(C(=O)NNC(=O)c3csc(N4CCOCC4)n3)c3ccccc3n2)cc1,0%[46.1 µM],?,-17%,?,-28
COCc1ccc(C(=O)Nc2cccc(S(=O)(=O)N(C)c3ccccc3)c2)cc1,?,22µM*,?,?,-96*
O=C(NCc1cccnc1)c1ccc([N+](=O)[O-])o1,/,?,-1%,/,-85*
Fc1cccc(CNc2ncnc3ccc(-c4ccc5c(c4)OCO5)cc23)c1,/,/,?,/,-92*
CNC(=O)N(O)C1N(NC(=O)Nc2ccccc2)C(=S)SC1(C)C (stereo not given),7%,?,-7%,?,1
Cc1ccc(NC(=O)CSc2nc(=O)n(Cc3ccccn3)c3c2CCC3)cc1F,-8%[46.1 µM],/,-24%,/,-36
Cc1ccc(-c2cnc(NCc3c(F)cccc3Cl)n2C)cc1,?,/,32%,?,-23
CC(C)c1ccc(NC(=O)CSc2nc(=O)n(Cc3ccccn3)c3c2CCC3)cc1,-35%[46.1 µM],/,0%,/,-102*
Cc1ccc(C)c(-c2csc(Nc3ncccn3)n2)c1,/,3%,9%,/,-34
CCN(CC(=O)NCc1ccc(F)cc1)C(=O)COc1ccc(C)c(C)c1,-10%,?,8%,0%,-65*
COc1ccccc1NC(=O)c1sc2nc(-c3cc4ccccc4oc3=O)[nH]c(=O)c2c1C,1%[46.1 µM],/,-21%,/,-3
CCC(C)n1c(C)nc2c(c1=O)c1nc3ccccc3nc1n2CCC1=CCCCC1 (stereo not given),7%,17%,7%,-2%,-88*
CCc1cccc(C)c1NC(=O)c1nc2ccccc2nc1N1CCCCC1,-23%[46.1 µM],/,-28%,/,-13
CCOC(=O)c1cc(-c2ccc(F)cc2)n(CCC(=O)Nc2nc3cc(C)c(C)cc3s2)c1C,0%[46.1 µM],/,-20%,/,?
O=C(Cn1cnc2nc3c(cc2c1=O)CCCC3)Nc1ccc(F)cc1Cl,20%[46.1 µM],/,-10%,/,-24
COc1ccc(Cn2c(C(=O)O)c(CNCc3ccc(C)o3)c3ccc(C)cc32)cc1,?,/,-1%,/,-38
CCCN(C)C1CN(Cc2cn(Cc3cccc(C(F)(F)F)c3)nn2)S(=O)(=O)C1 (stereo not given),/,/,-13%,/,-100*
O=C(NCc1ccccc1CN1CCCC1)C1CCN(S(=O)(=O)c2ccc(F)c(F)c2)CC1,20%,-10%,-21%,?,-101*
